IL1B secr inh: inhibitors of inflammasome signaling (IL-1 beta secretion); THP-1 LPS/ATP IL-1B secretion, AlphaLISA, 16 h; stronger effect = lower value; activity change, % at 57.5 µM; 4.7% of 360,000 active; in the data active = activity change below about -50%; inconclusive = mostly about -30% to -49%
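Secreted IL-1B measured by AlphaLISA bead assay after 16 h compound exposure of THP-1 cells; compounds (final up to 57.5 uM) added 1 h before LPS (250 ng/mL) and ATP (1.25 mM) stimulation; lower signal means less secretion.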
Giardia killer: Giardia lamblia killing; Giardia lamblia trophozoite viability; activity change, % at 7.66 µM, hits read low; 0.15% of 340,000 active; AID 540267; in the data active = activity change below about -80%; inconclusive = between about -30% and that limit;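 note: parasites exposed to compound for two days anaerobically before the ATP read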
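Luminescence from cellular ATP indicates surviving trophozoites (100 cells/well) following 48 hrs anaerobic compound treatment at 37 deg C; signal develops 15-30 min at room temperature.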
DT40 TDP1 no CPT: qHTS for Inhibitors of human tyrosyl-DNA phosphodiesterase 1 (TDP1): qHTS in cells in absence of CPT; DT40 Tdp1-/- hTDP1 cells, no CPT, ATP luminescence, 48 h; Potency, µM (highest dose often 46.2 µM), inactives show at the highest dose activity change, negative = growth inhibition, hits mostly inhibitors; 15% of 420,000 active; note: potency is the fitted concentration of half-maximal effect; nearly all actives have a fitted effect of over 55% in size
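Chicken DT40 Tdp1-/- cells complemented with human TDP1, screened without camptothecin (DMSO vehicle only), 400 cells/well. Compounds pin-transferred, cells incubated at 37 °C for at least 48 hr. Growth read as ATP-dependent luminescence (CellTiter-Glo, 30 min at RT).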
ELG1 repair inh: inhibitors of ELG1-dependent DNA repair in HEK293T cells; Potency, µM (doses to about 46.1 µM), for the others: at the highest dose activity change, negative = inhibition, most hits filed as inhibitors; HEK293T ELG1-luciferase reporter, luminescence, 16 h; DNA damage induced by 5-fluorouridine; AID 504467; 2.3% of 330,000 active; note: potency is the fitted concentration of half-maximal effect; nearly all actives have a fitted effect of over 55% in size
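Quantitative HTS, concentration-response format. 2,000 cells/well co-treated with 5-fluorouridine and compound, 16 hr in 5% CO2 at 37 °C; ONE-Glo luminescence read after 30 min.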
DT40 TDP1 CPT: DT40-hTDP1 cell growth loss with CPT; Potency, µM (doses to about 46.2 µM), for inactives: at the highest dose activity change, negative = growth inhibition, hits mostly inhibitors; chicken DT40 Tdp1-/-;hTDP1 cells + 20 nM CPT, ATP luminescence, 48 h; AID 686979; 12% of 420,000 active; note: potency is the fitted concentration of half-maximal effect; nearly all actives have a fitted effect of over 55% in size
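Chicken DT40 Tdp1-/- cells complemented with human TDP1, 400 cells/well, exposed to compounds plus 20 nM camptothecin for at least 48 h at 37 C; viability read as ATP content by CellTiter-Glo luminescence.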
TDP1 block: TDP1 (human) enzyme inhibition. Q9NUW8. recombinant TDP1, AlphaScreen DNA substrate cleavage. Potency, µM (top dose mostly 130 µM), inactives show at the top dose activity change, negative = inhibition, actives largely listed as inhibitors. 0.28% of 350,000 active. AID 485290; note: potency is the fitted concentration of half-maximal effect; nearly all actives have a fitted effect of over 40% in size
Target sequence (Q9NUW8 whole entry, looked up): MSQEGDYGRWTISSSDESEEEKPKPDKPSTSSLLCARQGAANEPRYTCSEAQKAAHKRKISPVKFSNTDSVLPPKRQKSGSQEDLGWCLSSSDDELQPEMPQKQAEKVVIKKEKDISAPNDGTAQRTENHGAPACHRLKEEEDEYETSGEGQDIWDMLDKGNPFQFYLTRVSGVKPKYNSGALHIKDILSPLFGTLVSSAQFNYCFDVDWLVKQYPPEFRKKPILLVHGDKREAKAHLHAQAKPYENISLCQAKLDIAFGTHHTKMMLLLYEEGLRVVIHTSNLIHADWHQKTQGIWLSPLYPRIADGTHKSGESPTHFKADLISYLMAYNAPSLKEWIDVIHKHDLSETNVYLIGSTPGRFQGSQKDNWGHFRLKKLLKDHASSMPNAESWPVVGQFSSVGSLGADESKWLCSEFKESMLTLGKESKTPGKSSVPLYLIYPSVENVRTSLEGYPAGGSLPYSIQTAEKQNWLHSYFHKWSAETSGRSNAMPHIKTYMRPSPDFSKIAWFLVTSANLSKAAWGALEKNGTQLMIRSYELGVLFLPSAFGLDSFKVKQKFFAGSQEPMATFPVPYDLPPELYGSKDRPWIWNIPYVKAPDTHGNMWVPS
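Enzyme-compound mixtures sat 15 min at room temperature, followed by a 5 min reaction with 15 nM final substrate and 10 min with AlphaScreen beads. Recombinant human Tdp1 was used at 1 nM final.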
* marks the source's active call; other numbers are inactive results; [ ] = remark or other dose. Only some compounds are listed: those with a hit (about 19% of all), similar ones and a draw of the others. Unless noted, calls come from the whole dose curve; as a rule, active = well fitted curve in the direction sought with a large enough effect; inconclusive = small, poorly fitted or top-dose-only effect, or another doubt; inactive = no such curve, though single readings can be large; an effect the other way counts as inactive or inconclusive. % is set by controls: 0 for no effect and ±100 for the full control effect.

What do the screens show for `CC(C)N(C(=O)CSc1cn(CC(=O)N2CCCCCC2)c2ccccc12)C(C)C`?
DT40 TDP1 no CPT: 18.4µM*; DT40 TDP1 CPT: inconclusive; TDP1 block: 0.0%

Results for C[N+]1(C)C2CCC1CC(OC(=O)C(O)c1ccccc1)C2 (stereo not given) ?
DT40 TDP1 no CPT: -1.9%; DT40 TDP1 CPT: -8.2%; TDP1 block: -9.6%[56.1 µM]

What do the screens show for `FC(F)(F)c1ccccc1CNCc1ccc2c(c1)OCO2`?
IL1B secr inh: -12.9; Giardia killer: -10.2; DT40 TDP1 no CPT: -12.7%; ELG1 repair inh: -1.3%; DT40 TDP1 CPT: -10.2%

How did Cc1c(/C=N/NC(=O)c2ccccc2O)c2ccccn2c1C(=O)c1ccc(F)cc1 do in these assays?
IL1B secr inh: -87.6*; Giardia killer: inconclusive; DT40 TDP1 no CPT: 23.1µM*; ELG1 repair inh: 23.1µM*; DT40 TDP1 CPT: inconclusive; TDP1 block: -2.4%

Results for COc1ccc(OCC(=O)Nc2cc(-c3cccc(Cl)c3)nn2-c2ccccc2)cc1 ?
DT40 TDP1 no CPT: inconclusive; DT40 TDP1 CPT: inconclusive; TDP1 block: 2.7%

How did CC12CC3(C)CC(C)(C1)CC(NC(=O)N1CCCC1)(C2)C3 do in these assays?
IL1B secr inh: -12.7; Giardia killer: 6.6; DT40 TDP1 no CPT: 12.6µM*; ELG1 repair inh: 5.3%; DT40 TDP1 CPT: inconclusive; TDP1 block: 3.9%

Results for CSc1ncc2c(n1)-c1ccccc1N(Cc1ccc(Cl)cc1)S2(=O)=O ?
DT40 TDP1 no CPT: -8.6%; DT40 TDP1 CPT: -8.0%; TDP1 block: 2.6%

Results for COc1cccc(NC(=O)CN(C)C(=O)COc2ccccc2Cc2ccccc2)c1 ?
IL1B secr inh: 26.2; Giardia killer: 9.0; DT40 TDP1 no CPT: 29.1µM*; ELG1 repair inh: inconclusive; DT40 TDP1 CPT: inconclusive; TDP1 block: 0.6%

What do the screens show for `COc1ccc(CNc2oc(-c3ccccc3)nc2C#N)cc1`?
IL1B secr inh: 76.1; Giardia killer: inconclusive; DT40 TDP1 no CPT: -23.8%; ELG1 repair inh: inconclusive; DT40 TDP1 CPT: -0.4%; TDP1 block: 5.2%

What do the screens show for `CC(=O)c1ccc(NC(=O)CSc2nnc(NC(=O)c3ccco3)s2)cc1`?
IL1B secr inh: -10.3; Giardia killer: -23.0; DT40 TDP1 no CPT: -2.5%; ELG1 repair inh: inconclusive; DT40 TDP1 CPT: -5.8%; TDP1 block: 2.5%

What do the screens show for `COc1ccc([C@H]2/C=C\CN(C(=O)c3ccccc3)[C@@H](C)C(=O)N2Cc2ccc(F)cc2)cc1`?
IL1B secr inh: 0.5; Giardia killer: 0.2; DT40 TDP1 no CPT: 23.1µM*; DT40 TDP1 CPT: inconclusive

What do the screens show for `CCOc1ccc(CN2CCN(CCCc3ccccc3)CC2CCO)cc1` (stereo not given)?
IL1B secr inh: -51.7*; Giardia killer: -17.9; DT40 TDP1 no CPT: inconclusive; ELG1 repair inh: -28.7%; DT40 TDP1 CPT: inconclusive

How did COC(=O)c1sccc1NC(=O)Nc1ccccc1Cl do in these assays?
IL1B secr inh: -20.3; Giardia killer: -8.0; DT40 TDP1 no CPT: 11.9%; ELG1 repair inh: -0.4%; DT40 TDP1 CPT: -7.2%; TDP1 block: 0.9%

What do the screens show for `C[C@@H]1CN([C@@H](C)CO)C(=O)c2cccc(NS(=O)(=O)c3cccs3)c2O[C@H]1CN(C)Cc1ccc(C(F)(F)F)cc1`?
IL1B secr inh: -11.7; Giardia killer: inconclusive; DT40 TDP1 no CPT: inconclusive; ELG1 repair inh: 15.4%; DT40 TDP1 CPT: 16.4µM*; TDP1 block: 2.6%

Results for O=C(COc1ccccc1)NCC(c1ccco1)N1CCN(c2ccccc2)CC1 (stereo not given) ?
IL1B secr inh: -9.5; Giardia killer: -9.2; DT40 TDP1 no CPT: -10.3%; ELG1 repair inh: -4.9%; DT40 TDP1 CPT: inconclusive

What do the screens show for `CN(C)CCCn1c2c(c(SCC(=O)Nc3cccc4ccccc34)nc1=O)CCCC2`?
IL1B secr inh: -97.4*; Giardia killer: -5.0; DT40 TDP1 no CPT: -16.2%; ELG1 repair inh: 12.3%; DT40 TDP1 CPT: -6.0%; TDP1 block: -10.2%[0.505 µM]

How did O=C(CSc1nncn1-c1cccnc1)Nc1cccc([N+](=O)[O-])c1 do in these assays?
IL1B secr inh: -2.9; Giardia killer: -13.4; DT40 TDP1 no CPT: -3.5%; ELG1 repair inh: -1.3%; DT40 TDP1 CPT: 2.4%; TDP1 block: 3.5%

What do the screens show for `COC(=O)c1c(SCC(=O)Nc2cc(C)cc(C)c2)[nH]c2ccccc2c1=O`?
DT40 TDP1 no CPT: inconclusive; DT40 TDP1 CPT: 23.1µM*; TDP1 block: 6.4%

What do the screens show for `O=C(C[C@@H]1C/C=C\C[C@@H](Cc2ccc(F)cc2)C(=O)OCCNC1=O)NCCO`?
IL1B secr inh: 10.2; Giardia killer: -19.0; DT40 TDP1 no CPT: -15.7%; ELG1 repair inh: 6.5%; DT40 TDP1 CPT: 6.8%; TDP1 block: 0.4%

Results for COc1cccc(/C=N/NC(=O)Cn2nc(C)c([N+](=O)[O-])c2C)c1O ?
IL1B secr inh: 52.9; Giardia killer: -11.7; DT40 TDP1 no CPT: 5.8µM*; ELG1 repair inh: -2.2%; DT40 TDP1 CPT: 5.8µM*; TDP1 block: 2.7%

What do the screens show for `CCn1nc(NC(=O)c2ccco2)c2cc3cc(C)ccc3nc21`?
IL1B secr inh: -50.2*; Giardia killer: 5.1; DT40 TDP1 no CPT: inconclusive; ELG1 repair inh: -16.2%; DT40 TDP1 CPT: inconclusive; TDP1 block: -2.6%

What do the screens show for `CSc1nn2cc(CCN3CCOCC3)c(-c3ccc(F)cc3)nc2c1C#N`?
IL1B secr inh: 2.2; Giardia killer: -2.8; DT40 TDP1 no CPT: inconclusive; ELG1 repair inh: 4.6%; DT40 TDP1 CPT: -5.5%; TDP1 block: 0.0%

What do the screens show for `CCCCN(C)CCNC(=O)C1CCN(c2nc3ccc(CC)cc3s2)CC1`?
DT40 TDP1 no CPT: 23.1µM*; DT40 TDP1 CPT: 20.6µM*; TDP1 block: -2.9%

How did COc1ccc(C2CC(c3c(O)n(C4CCCCC4)c(=O)[nH]c3=O)=Nc3ccccc3S2)cc1 (stereo not given) do in these assays?
DT40 TDP1 no CPT: 7.3%; DT40 TDP1 CPT: 6.2%; TDP1 block: -5.7%

How did CC(NC(=O)C1CCN(CCOc2ccc(Cl)cc2)CC1)c1cccc2ccccc12 (stereo not given) do in these assays?
IL1B secr inh: inconclusive; DT40 TDP1 no CPT: inconclusive; DT40 TDP1 CPT: 16.4µM*
